# Measurements from PubChem BioAssay (NCATS).
# Records with an inconclusive call do not appear. The source made the active and inactive calls. Unless noted, calls come from the whole dose curve.
# Columns and labels:
# [1] = target: Lysosomal acid glucosylceramidase (Homo sapiens) (UniProt P04062); test: Glucocerebrosidase-p2 (AID 348; in the data active = potency below about 10 µM; note: potency is the fitted concentration of half-maximal effect); details: purified GBA, blue fluorogenic substrate, 40 min
# Sequence of Lysosomal acid glucosylceramidase (Homo sapiens) (P04062 whole entry, looked up): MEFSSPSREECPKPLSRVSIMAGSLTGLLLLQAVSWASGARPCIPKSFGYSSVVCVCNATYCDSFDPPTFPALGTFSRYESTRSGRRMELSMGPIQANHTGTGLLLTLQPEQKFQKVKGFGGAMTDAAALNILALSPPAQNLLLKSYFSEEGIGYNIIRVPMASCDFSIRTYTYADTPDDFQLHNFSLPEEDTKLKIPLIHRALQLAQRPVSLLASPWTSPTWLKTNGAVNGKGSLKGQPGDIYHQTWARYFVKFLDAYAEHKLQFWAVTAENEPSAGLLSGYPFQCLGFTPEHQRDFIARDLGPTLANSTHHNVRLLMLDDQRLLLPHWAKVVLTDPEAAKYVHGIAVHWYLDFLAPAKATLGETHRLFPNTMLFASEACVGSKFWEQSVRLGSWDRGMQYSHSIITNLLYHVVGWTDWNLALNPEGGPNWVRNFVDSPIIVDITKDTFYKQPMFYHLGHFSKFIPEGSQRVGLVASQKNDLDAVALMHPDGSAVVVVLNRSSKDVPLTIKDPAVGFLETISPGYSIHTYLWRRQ
# Procedure, shortened: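 Compounds titrated from 0.6 nM upwards against 0.2 nM enzyme in pH 5.9 citric acid/KH2PO4, taurocholate, tween-20; blue fluorogenic substrate 80 uM, 40 min room temperature, stopped and read Ex 365/Em 440 for AC50.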
# [2] = target: Cytochrome P450 1A2 (Homo sapiens) (UniProt P05177); test: p450-cyp1a2 (AID 410); details: recombinant CYP1A2, luciferin-ME demethylation, luminescence; series mostly up to 57 µM; note: potency is the fitted concentration of half-maximal effect;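 for activity change, negative = inhibition: -100% = full effect of reference inhibitor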
# Sequence of Cytochrome P450 1A2 (Homo sapiens) (P05177 whole entry, looked up): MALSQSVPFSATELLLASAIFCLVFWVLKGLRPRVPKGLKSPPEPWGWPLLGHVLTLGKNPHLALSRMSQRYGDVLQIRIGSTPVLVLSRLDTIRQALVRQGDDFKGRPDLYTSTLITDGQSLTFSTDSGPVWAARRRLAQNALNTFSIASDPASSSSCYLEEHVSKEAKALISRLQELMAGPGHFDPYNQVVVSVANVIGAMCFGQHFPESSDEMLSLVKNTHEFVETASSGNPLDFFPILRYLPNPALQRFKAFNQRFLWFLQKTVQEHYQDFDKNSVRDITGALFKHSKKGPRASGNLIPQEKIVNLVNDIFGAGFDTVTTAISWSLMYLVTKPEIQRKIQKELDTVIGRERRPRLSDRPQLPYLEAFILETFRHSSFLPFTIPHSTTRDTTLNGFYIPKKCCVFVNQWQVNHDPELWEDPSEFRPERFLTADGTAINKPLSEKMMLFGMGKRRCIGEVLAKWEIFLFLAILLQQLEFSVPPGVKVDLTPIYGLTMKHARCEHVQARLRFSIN
# Procedure, shortened: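 Human CYP1A2 (20nM) demethylated Luciferin-ME at its Km (100uM) in 100mM KPO4. After 10 min compound preincubation, NADPH regeneration ran the reaction 60 min at room temperature. Luciferin was read by luminescence, normalized to 57 uM furafylline.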
# [3] = Stat Signaling Pathway (AID 446; active = well fitted curve in either direction with a large enough effect, not every such curve was filed as active;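 note: ME-180 cervical cancer cells given 40 pM IL-6 alongside compound; SIE-controlled beta-lactamase reporter measured as 460/530 nm FRET emission ratio; % is set by controls: 0 for no effect and ±100 for the full control effect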); details: ME-180 (cervical carcinoma) SIE beta-lactamase reporter, IL-6 stimulated, 5 h; at 7.69 µM (top of the series) unless noted
# Procedure, shortened: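 IL-6/STAT signaling read in ME-180 cells via an SIE beta-lactamase reporter. Stimulus was 40 pM IL-6 (its AC50) for 5 hrs, so both activation and inhibition register.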
# [4] = target: Glucocorticoid receptor (Homo sapiens) (UniProt P04150); test: GR-GFP Redistribution (AID 450;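 active = compounds whose dose series gives a full or clear partial fitted curve of increased nuclear translocation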; note: potency is the fitted concentration of half-maximal effect); details: U2OS GR-GFP nuclear translocation, laser cytometry, 2 h
# Sequence of Glucocorticoid receptor (Homo sapiens) (P04150 whole entry, looked up, the tested form may be a part): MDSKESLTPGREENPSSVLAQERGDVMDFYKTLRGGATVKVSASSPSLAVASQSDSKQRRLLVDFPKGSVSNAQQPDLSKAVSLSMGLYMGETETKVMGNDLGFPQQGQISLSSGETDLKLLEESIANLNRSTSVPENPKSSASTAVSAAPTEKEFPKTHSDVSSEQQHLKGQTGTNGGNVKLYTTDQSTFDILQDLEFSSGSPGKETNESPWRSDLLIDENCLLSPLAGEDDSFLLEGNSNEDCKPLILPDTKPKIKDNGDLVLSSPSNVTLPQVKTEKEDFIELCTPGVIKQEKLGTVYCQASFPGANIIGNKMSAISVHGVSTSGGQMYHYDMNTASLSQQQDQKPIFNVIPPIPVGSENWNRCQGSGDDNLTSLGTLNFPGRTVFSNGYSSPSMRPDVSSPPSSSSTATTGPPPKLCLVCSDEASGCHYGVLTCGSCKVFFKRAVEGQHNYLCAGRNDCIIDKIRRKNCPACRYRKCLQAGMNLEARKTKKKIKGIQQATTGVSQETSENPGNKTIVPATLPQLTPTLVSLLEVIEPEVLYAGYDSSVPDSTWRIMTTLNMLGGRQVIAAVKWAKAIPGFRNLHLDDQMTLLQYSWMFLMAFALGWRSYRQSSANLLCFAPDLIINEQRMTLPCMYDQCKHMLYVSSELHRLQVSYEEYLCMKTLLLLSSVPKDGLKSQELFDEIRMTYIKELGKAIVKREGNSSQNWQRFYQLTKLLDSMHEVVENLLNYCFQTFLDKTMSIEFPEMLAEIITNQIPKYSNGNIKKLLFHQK
# [5] = target: Glucocorticoid receptor (Homo sapiens) (UniProt P04150); test: GR-EFC Redistribution (AID 451); details: CHO-K1 GR-EFC translocation, beta-gal luminescence, 2 h; note: potency is the fitted concentration of half-maximal effect
# Procedure, shortened: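 Translocation of GR-ED fusion to nuclear EA restores b-gal, read by luminescence after 1 h room-temperature detection. Engineered CHO-K1 biosensor cells, 1,000/well, exposed 2 h at 37 C to titrations up to 46 uM final.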
# [6] = target: Mitogen-activated protein kinase 10 (Mus musculus) (UniProt Q61831); test: JNK3 AlphaScreen Assay (AID 530; active = well fitted curve in either direction with a large enough effect, not every such curve was filed as active;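 note: kinase came from lysate of stimulated human HepG2 cells; signal reports phosphorylation of biotinylated GST-cJun 1-79 at Ser73 with 10 µM ATP; % is set by controls: 0 for no effect and ±100 for the full control effect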); details: JNK3 lysate, c-Jun phosphorylation; series mostly up to 57.1 µM
# Procedure, shortened: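 Room-temperature AlphaScreen kinase assay; pre-activated HepG2 lysate as JNK3 source, biotin-GST-cJun(1-79) substrate, 10 uM ATP, compound 15 min preincubation.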
# [7] = target: 3',5'-cyclic-AMP phosphodiesterase 4B (Homo sapiens) (UniProt Q07343); test: qHTS Assay for Inhibitors of PDE-IV (AID 607; active = well fitted activation curve with a large enough effect in the main read-out, with a control signal flat, not every such curve was filed as active; note: % of control where 0% means no effect); details: HEK293 ACTOne CNG channel cells, membrane potential fluorescence; series mostly up to 22.9 µM
# Sequence of 3',5'-cyclic-AMP phosphodiesterase 4B (Homo sapiens) (Q07343 whole entry, looked up): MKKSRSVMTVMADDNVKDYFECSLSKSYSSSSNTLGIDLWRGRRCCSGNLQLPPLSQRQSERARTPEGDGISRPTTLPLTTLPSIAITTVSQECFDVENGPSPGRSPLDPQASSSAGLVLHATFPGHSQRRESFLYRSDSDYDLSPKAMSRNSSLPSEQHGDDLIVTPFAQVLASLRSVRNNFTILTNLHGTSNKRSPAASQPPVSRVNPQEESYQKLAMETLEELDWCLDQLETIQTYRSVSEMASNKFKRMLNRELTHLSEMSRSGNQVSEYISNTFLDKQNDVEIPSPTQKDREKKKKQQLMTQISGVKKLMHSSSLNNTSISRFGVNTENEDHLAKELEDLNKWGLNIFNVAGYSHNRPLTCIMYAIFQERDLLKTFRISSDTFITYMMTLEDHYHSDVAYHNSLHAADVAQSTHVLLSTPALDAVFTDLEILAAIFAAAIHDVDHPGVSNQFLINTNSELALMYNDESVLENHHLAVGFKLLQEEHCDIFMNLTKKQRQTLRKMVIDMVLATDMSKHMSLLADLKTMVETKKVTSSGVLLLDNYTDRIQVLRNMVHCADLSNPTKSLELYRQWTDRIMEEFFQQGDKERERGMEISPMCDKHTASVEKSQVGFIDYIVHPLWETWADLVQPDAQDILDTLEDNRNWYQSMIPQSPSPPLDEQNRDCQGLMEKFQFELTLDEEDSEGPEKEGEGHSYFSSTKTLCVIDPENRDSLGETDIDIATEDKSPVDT
# Procedure, shortened: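 Live HEK293 cells with a modified cyclic nucleotide-gated (CNG) channel report intracellular cAMP via membrane-potential dye fluorescence (ex 535/em 590 nm). Endogenous PDE-IV was targeted. Compounds were tested at up to 22.9 uM final; RO 20-1724 100 uM served as control.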
# [8] = target: Cytochrome P450 3A4 (Homo sapiens) (UniProt P08684); test: qHTS Assay for Inhibitors and Substrates of Cytochrome P450 3A4 (AID 884; active = well fitted curve in the direction sought with a large enough effect; an effect the other way counts as inactive or inconclusive; note: potency is the fitted concentration of half-maximal effect; nearly all actives have a fitted effect of over 50% in size); details: recombinant CYP3A4, Luciferin-PPXE luminescence; series mostly up to 57.1 µM
# Sequence of Cytochrome P450 3A4 (Homo sapiens) (P08684 whole entry, looked up): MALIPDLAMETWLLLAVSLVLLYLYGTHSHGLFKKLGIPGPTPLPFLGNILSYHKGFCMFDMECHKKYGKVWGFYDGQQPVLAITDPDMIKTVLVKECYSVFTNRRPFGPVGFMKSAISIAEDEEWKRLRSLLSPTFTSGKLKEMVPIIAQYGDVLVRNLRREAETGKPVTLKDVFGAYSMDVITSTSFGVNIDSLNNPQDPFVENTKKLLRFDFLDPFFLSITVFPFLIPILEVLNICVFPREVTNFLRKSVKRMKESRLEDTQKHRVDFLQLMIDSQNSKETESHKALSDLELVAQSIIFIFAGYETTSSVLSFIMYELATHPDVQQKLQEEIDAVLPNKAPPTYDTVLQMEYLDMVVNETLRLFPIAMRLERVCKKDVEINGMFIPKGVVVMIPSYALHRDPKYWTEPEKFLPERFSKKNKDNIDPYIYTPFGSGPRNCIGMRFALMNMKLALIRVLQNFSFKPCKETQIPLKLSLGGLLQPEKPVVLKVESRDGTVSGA
# Procedure, shortened: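 20 nM human CYP3A4 with 25 uM Luciferin-PPXE (at KM) in 200 mM KPO4, preincubated 10 min with compound; NADPH regeneration started a 60 min RT reaction. Luciferin detected by luminescence, normalized to 57 uM ketoconazole as full inhibition.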
# [9] = target: Cytochrome P450 3A4 (Homo sapiens) (UniProt P08684); test: qHTS Assay for Activators of Cytochrome P450 3A4 (AID 885; active = well fitted curve in the direction sought with a large enough effect; an effect the other way counts as inactive or inconclusive; note: nearly all actives have a fitted effect of over 65% in size); details: recombinant CYP3A4, Luciferin-PPXE luminescence, 60 min; series mostly up to 57.1 µM
# Procedure, shortened: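 Quantitative HTS format: compounds preincubated with 20nM human CYP3A4 and Luciferin-PPXE substrate at KM, reaction started by NADPH regeneration, stopped after 60 min, luciferase luminescence read 20 min later.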
# [10] = Confirmation and Secondary Assay for Modulators of Hemoglobin Beta Chain Splicing at IVS2 654 locus (AID 910; active = well fitted curve in the direction sought with a large enough effect; an effect the other way counts as inactive or inconclusive;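 note: HeLa cells stably carrying EGFP split by mutant beta-globin IVS2-654 intron; per-well total GFP intensity by laser scanning cytometry after 2-day treatment; % of control where 0% means no effect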); details: HeLa EGFP-654 splicing reporter, GFP fluorescence, 48 h; series mostly up to 38.3 µM
# Procedure, shortened: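 Readout: per-well total peak green fluorescence (488 nm ex, 500–520 nm em) from objects 5–250 µm, reflecting correct splicing of an EGFP-654 reporter. Compounds were applied for 2 days at 37 °C to overnight-plated HeLa EGFP-654 cells; controls were DMSO and 500 nM IVS2-654 PNA.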
# [11] = Confirmation and Secondary Assay for Modulators of Hemoglobin Beta Chain Splicing at IVS2 705 locus (AID 930; active = well fitted curve in the direction sought with a large enough effect; an effect the other way counts as inactive or inconclusive;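 note: HeLa cells stably expressing the EGFP-705 splicing reporter; GFP fluorescence per well restored by corrected splicing of the IVS2-705 intron in EGFP; % of control where 0% means no effect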); details: HeLa EGFP-705 splicing reporter, GFP fluorescence, 48 h; series mostly up to 38.3 µM
# Procedure, shortened: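 HeLa EGFP-705 reporter; 500 cells/well, o/n 37C 5% CO2; cpd 2 d; 488 ex/500-520 em laser scan; total peak GFP intensity/well. Ref: 500 nM […] antisense PNA.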
# [12] = qHTS Assay for Lipid Storage Modulators (AID 1519); details: Drosophila S3 cells, BODIPY lipid droplet/cell ratio, laser cytometry, cells loaded with oleic acid; for activity change, negative = inhibition: at 57.5 µM (top of the series)
# Procedure, shortened: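 Cells seeded at 5,000 per well were treated with compounds over a concentration series and loaded with oleic acid (400 uM, as added). Lipid droplet fluorescence (488 nm excitation, 500-530 nm channel) was read by laser-scanning cytometry and normalized to 20 uM Triacsin C.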
# [13] = target: Ubiquitin carboxyl-terminal hydrolase 1 (Homo sapiens) (UniProt O94782); test: Inhibitors of USP1/UAF1: Pilot qHTS (AID 504865; active = well fitted curve in the direction sought with a large enough effect; an effect the other way counts as inactive or inconclusive;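 note: rhodamine fluorescence freed from ubiquitin-rhodamine substrate followed over time; top concentration of the series differs between compounds; % is set by controls: 0 for no effect and ±100 for the full control effect; nearly all actives have a fitted effect of over 35% in size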); details: purified USP1/UAF1, Ub-rhodamine cleavage fluorescence; series mostly up to 54.9 µM
# Sequence of Ubiquitin carboxyl-terminal hydrolase 1 (Homo sapiens) (O94782 whole entry, looked up): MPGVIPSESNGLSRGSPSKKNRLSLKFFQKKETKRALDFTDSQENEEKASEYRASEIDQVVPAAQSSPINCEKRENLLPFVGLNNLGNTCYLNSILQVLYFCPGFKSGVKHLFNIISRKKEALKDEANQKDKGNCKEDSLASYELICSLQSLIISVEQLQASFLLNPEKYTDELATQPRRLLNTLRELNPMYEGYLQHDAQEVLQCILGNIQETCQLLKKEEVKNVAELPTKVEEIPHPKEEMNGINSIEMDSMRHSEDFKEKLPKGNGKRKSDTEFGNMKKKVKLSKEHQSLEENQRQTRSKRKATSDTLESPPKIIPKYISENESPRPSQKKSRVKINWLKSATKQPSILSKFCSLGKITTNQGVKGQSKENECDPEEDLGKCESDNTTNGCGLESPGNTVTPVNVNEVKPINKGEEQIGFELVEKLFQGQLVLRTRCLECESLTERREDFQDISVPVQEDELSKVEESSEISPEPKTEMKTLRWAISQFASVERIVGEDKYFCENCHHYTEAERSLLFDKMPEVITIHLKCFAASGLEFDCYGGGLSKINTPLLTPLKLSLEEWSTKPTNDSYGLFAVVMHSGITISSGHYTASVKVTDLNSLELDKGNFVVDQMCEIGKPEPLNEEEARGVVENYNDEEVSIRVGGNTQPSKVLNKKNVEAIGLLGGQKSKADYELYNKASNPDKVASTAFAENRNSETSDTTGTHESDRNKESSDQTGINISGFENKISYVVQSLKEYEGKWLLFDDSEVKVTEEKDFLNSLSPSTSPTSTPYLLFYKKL
# Procedure, shortened: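 In 50mM HEPES pH 7.8 containing 0.5mM EDTA, 1mM TCEP, 0.1 mg/ml BSA and 0.01% Tween-20, 1nM USP1/UAF1 is exposed to compound for 15 min, then Ub-Rho (150nM final) is added and fluorescence is read over time.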
# [14] = Primary qHTS for small molecule stabilizers of the endoplasmic reticulum resident proteome: Secreted ER Calcium Modulated Protein (SERCaMP) assay (AID 1508630; active = well fitted curve in the direction sought with a large enough effect; an effect the other way counts as inactive or inconclusive; note: % is set by controls: 0 for no effect and ±100 for the full control effect); details: SH-SY5Y GLuc-SERCaMP (Gaussia luciferase released on ER calcium loss) secretion, thapsigargin, luminescence; series mostly up to 38.4 µM
# Procedure, shortened: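 GLuc-SERCaMP-expressing SH-SY5Y cells, pretreated 16 h with compound, are challenged with thapsigargin to empty ER calcium stores; after 4 h, coelenterazine is added directly to the medium and luminescence is imaged.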
# [15] = NFAT Signaling Pathway (AID 444; active = well fitted curve in either direction with a large enough effect, not every such curve was filed as active;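 note: carbachol stimulus at about its EC50 of 1 µM final; % is set by controls: 0 for no effect and ±100 for the full control effect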); details: Jurkat NFAT-bla M1, carbachol, beta-lactamase ratio, 5 h; at 7.69 µM (top of the series) unless noted
# Procedure, shortened: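 Read-out: CCF4 FRET ratio (460 nm/530 nm) after 1 h RT dye loading, used for %activity and AC50 from titration series. Cells: Jurkat NFAT-β-lactamase/M1 line, treated with compound plus 1 uM carbachol for 5 h, 37 °C.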
# [16] = target: Cytochrome P450 2D6 (Homo sapiens) (UniProt P10635); test: qHTS Assay for Inhibitors and Substrates of Cytochrome P450 2D6 (AID 891; active = well fitted curve in the direction sought with a large enough effect; an effect the other way counts as inactive or inconclusive; note: potency is the fitted concentration of half-maximal effect; nearly all actives have a fitted effect of over 60% in size); details: recombinant CYP2D6, luciferin-ME EGE luminescence; series mostly up to 57.1 µM
# Sequence of Cytochrome P450 2D6 (Homo sapiens) (P10635 whole entry, looked up): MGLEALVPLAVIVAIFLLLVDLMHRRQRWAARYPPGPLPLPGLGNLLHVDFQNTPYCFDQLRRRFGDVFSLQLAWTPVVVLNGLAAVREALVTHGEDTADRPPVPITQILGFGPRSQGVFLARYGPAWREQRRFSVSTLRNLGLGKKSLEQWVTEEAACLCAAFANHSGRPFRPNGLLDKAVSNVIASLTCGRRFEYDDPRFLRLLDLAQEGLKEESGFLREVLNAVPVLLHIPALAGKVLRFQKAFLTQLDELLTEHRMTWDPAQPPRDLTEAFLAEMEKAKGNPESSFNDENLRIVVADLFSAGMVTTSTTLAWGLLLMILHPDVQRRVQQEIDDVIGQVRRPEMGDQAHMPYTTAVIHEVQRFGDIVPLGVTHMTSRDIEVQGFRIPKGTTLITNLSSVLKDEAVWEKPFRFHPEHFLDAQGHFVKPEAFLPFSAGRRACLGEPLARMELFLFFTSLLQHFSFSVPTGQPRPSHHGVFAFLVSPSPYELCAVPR
# Procedure, shortened: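 Human CYP2D6 (5 nM) with 30 uM Luciferin-ME EGE (at Km) in 100 mM KPO4, compound preincubated 10 min, then NADPH regeneration system for 60 min at room temperature. Luciferin read by luminescence; normalized to 1.43 uM quinidine.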
# [17] = target: Cytochrome P450 2C9 (Homo sapiens) (UniProt P11712); test: qHTS Assay for Inhibitors and Substrates of Cytochrome P450 2C9 (AID 883; active = well fitted curve in the direction sought with a large enough effect; an effect the other way counts as inactive or inconclusive; note: potency is the fitted concentration of half-maximal effect; nearly all actives have a fitted effect of over 60% in size); details: recombinant CYP2C9, luciferin-H luminescence, 60 min; series mostly up to 57.1 µM
# Sequence of Cytochrome P450 2C9 (Homo sapiens) (P11712 whole entry, looked up): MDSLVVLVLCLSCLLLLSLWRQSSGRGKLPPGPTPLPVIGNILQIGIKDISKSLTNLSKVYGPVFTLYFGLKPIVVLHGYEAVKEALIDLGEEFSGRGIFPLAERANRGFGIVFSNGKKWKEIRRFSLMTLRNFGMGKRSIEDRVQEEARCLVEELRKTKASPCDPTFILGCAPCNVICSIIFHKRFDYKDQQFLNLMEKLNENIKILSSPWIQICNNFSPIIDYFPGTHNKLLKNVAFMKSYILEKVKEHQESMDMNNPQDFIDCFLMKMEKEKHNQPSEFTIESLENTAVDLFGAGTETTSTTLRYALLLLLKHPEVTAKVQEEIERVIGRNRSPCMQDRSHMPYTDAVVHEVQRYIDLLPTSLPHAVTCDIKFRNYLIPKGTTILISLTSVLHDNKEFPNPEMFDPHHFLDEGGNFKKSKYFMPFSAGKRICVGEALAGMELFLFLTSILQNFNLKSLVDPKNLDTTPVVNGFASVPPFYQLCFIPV
# Procedure, shortened: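 Turnover of Luciferin-H (100uM, KM) by 10nM human CYP2C9 was measured over 60 min at 37C with NADPH regeneration; inhibitors and some substrates reduce luminescence. Data normalized to sulphaphenazole 57uM.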
# [18] = measured here: cell count channel max response
# [19] = measured here: lipid channel max response
SMILES,Potency [1],Potency [2],"activity, negative = inhibition [3]",Potency [4],Potency [5],Potency [6],Potency [7],Potency [8],Potency [9],Potency [10],outcome [11],"activity change, negative = inhibition [12]","max response [12, 18]","max response [12, 19]",Potency [13],outcome [14],"activity change, negative = inhibition [15]",Potency [16],Potency [17]
Cc1cnc(CNc2ncncc2-c2ccccc2CN(C)C)cn1,> 11.4 µM (inactive),12.6 µM (active),17.1% (inactive),> 46 µM (inactive),> 46 µM (inactive),inactive,inactive,3.16 µM (active),inactive,inactive,inactive,-8.48% (inactive),4.47%,0.168%,inactive,inactive,–,–,–
O=C(c1cnccn1)N1CCC2(CCCN(C(c3ccccc3)c3ccccc3)C2)CC1,> 11.4 µM (inactive),20 µM (active),14% (inactive),–,> 46 µM (inactive),inactive,–,1.58 µM (active),inactive,–,–,0.62% (inactive),6.86%,7.68%,–,inactive,–,–,–
CS(=O)(=O)N1CCC2(CC1)CN(c1ccccc1)C2,> 11.4 µM (inactive),20 µM (active),-8.44% (inactive),–,> 46 µM (inactive),inactive,inactive,–,–,–,–,0.887% (inactive),14%,17.6%,–,inactive,24.3% (inactive),1.26 µM (active),–
O=C(c1csnn1)N1CCC2(CCCN(C(c3ccccc3)c3ccccc3)C2)CC1,> 11.4 µM (inactive),–,18.5% (inactive),–,> 46 µM (inactive),inactive,inactive,–,–,–,–,-2.23% (inactive),-8.01%,-8.95%,–,inactive,1.14% (inactive),–,–
O=C(c1cccc(F)c1)N1CCC2(CCCN(C(c3ccccc3)c3ccccc3)C2)CC1,> 11.4 µM (inactive),6.31 µM (active),17.2% (inactive),–,> 46 µM (inactive),inactive,inactive,–,–,–,–,2.12% (inactive),14.6%,19.7%,–,inactive,–,–,3.16 µM (active)
CC(C)NC(=O)N1CC[C@@]2(CCCN(S(=O)(=O)c3ccccc3)C2)C1,> 11.4 µM (inactive),inactive,1.4% (inactive),–,> 46 µM (inactive),inactive,inactive,–,–,–,–,3.83% (inactive),-9.01%,-4.67%,–,inactive,18.4% (inactive),–,–
N#Cc1cccc(NC(=O)N2CCCC3(CCN(S(=O)(=O)c4ccccc4)CC3)C2)c1,> 11.4 µM (inactive),–,-2.4% (inactive),–,> 46 µM (inactive),inactive,inactive,–,–,–,–,-3.45% (inactive),1.48%,-1.95%,–,inactive,–,–,–
